The structures appear in SMILES notation. The panel holds about 83,000 compounds, 20% with a hit somewhere; the sample as a whole holds those more often.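 Single-concentration screen, 48 h exposure, 96-well plates. Endpoint: percent growth. Below 10 = active.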 Unmarked numbers belong to inactive results. Activity calls are given as the source filed them.

This passage reports growth results from PubChem BioAssay (NCI).

Some test systems named below: HCT-15 colon; HT29 colon; SNB-19 CNS; U251 CNS; PC-3 prostate; SK-MEL-5 melanoma; UACC-62 melanoma; LOX IMVI melanoma; SK-MEL-28 melanoma; SK-MEL-2 melanoma; EKVX NSCLC; SN12C renal; UO-31 renal; TK-10 renal; ACHN renal; CAKI-1 renal; A498 renal; CCRF-CEM leukemia; MOLT-4 leukemia.
Common to all, as to test: NCI-60 one-dose screen, 48 h (100 = growth as untreated, 0 = no growth, -100 = all killed)
What all share (conditions): 10 µM unless noted

Take `CCOC(=O)CC(=O)OC`: the growth with HCT-15 colon is 102%; in the assay with HT29 colon it was 96.5%; with SNB-19 CNS, 96.3%; with U251 CNS, 101%; in the assay on PC-3 prostate it was 95.3%; with SK-MEL-5 melanoma, 100%. Besides, the growth in the assay with UACC-62 melanoma is 104%; with LOX IMVI melanoma, 100%; with SK-MEL-28 melanoma it was 104%; in the assay on SK-MEL-2 melanoma, 107%; in the assay on EKVX NSCLC it was 99.1%; in the assay on SN12C renal, 108%. Also, the growth in the assay with UO-31 renal is 90.4%; in the assay with TK-10 renal, 106%; with ACHN renal it was 107%; with CAKI-1 renal, 91.2%; in the assay with A498 renal, 92.2%; in the assay with CCRF-CEM leukemia, 97.5%. Also, the growth in the assay with MOLT-4 leukemia was 83.3%.
Consider `CCn1c2ccccc2c2cc(NC(=O)Nc3ccc([N+](=O)[O-])cc3C)ccc21`, for which the growth in the assay on HCT-15 colon was 25.5%; in the assay on HT29 colon it was 17.9%; in the assay with SNB-19 CNS it was 66.6%; in the assay on U251 CNS it was 31.5%; in the assay with PC-3 prostate, 19.2%; in the assay with SK-MEL-5 melanoma it was 48.1%. Moreover, the growth was 38.9% in the assay with UACC-62 melanoma; 39.2% with LOX IMVI melanoma; 67.2% in the assay with SK-MEL-28 melanoma; 53% with SK-MEL-2 melanoma; 62.3% with EKVX NSCLC; 55.6% in the assay with SN12C renal. Moreover, the growth is 23.6% in the assay on UO-31 renal; 53.8% in the assay on TK-10 renal; 31.9% in the assay on ACHN renal; -4.18% (active) in the assay with CAKI-1 renal; 65.7% in the assay with A498 renal; 9.61% (active) in the assay with CCRF-CEM leukemia. Also, the growth in the assay on MOLT-4 leukemia is 17.9%.
As to `CCCCOc1ccc(/C=C2/SC(N3CCOCC3)=NC2=O)cc1OCC`, the growth is 98.6% with HCT-15 colon; 104% in the assay with HT29 colon; 90.8% in the assay on SNB-19 CNS; 95.2% in the assay on U251 CNS; 87.1% with PC-3 prostate; 98.7% with SK-MEL-5 melanoma. For the same compound, the growth in the assay with UACC-62 melanoma is 88.6%; in the assay on LOX IMVI melanoma, 89.1%; in the assay on SK-MEL-28 melanoma, 97.4%; in the assay with SK-MEL-2 melanoma, 102%; with EKVX NSCLC it was 90.8%; in the assay on SN12C renal it was 85.2%. Further, the growth with UO-31 renal is 79.4%; with TK-10 renal, 116%; with ACHN renal, 96%; with CAKI-1 renal, 84.8%; with A498 renal, 90.2%; in the assay with CCRF-CEM leukemia it was 90%. For the same compound, in the assay with MOLT-4 leukemia, the growth was 101%.
On to `Clc1cccc(-c2cc(-c3ccc4c(c3)OCCO4)[nH]n2)c1`, for which the growth was 18.7% [25 µM] with HCT-15 colon; 7.83% [25 µM] (active) in the assay with HT29 colon; 45.7% [25 µM] with SNB-19 CNS; 27.4% [25 µM] with U251 CNS; 37.1% [25 µM] with PC-3 prostate; 5.53% [25 µM] (active) in the assay on SK-MEL-5 melanoma. For the same compound, the growth in the assay with UACC-62 melanoma was 45.4% [25 µM]; in the assay on LOX IMVI melanoma, 30.2% [25 µM]; with SK-MEL-28 melanoma, 56% [25 µM]; in the assay with SK-MEL-2 melanoma, 17.9% [25 µM]; in the assay on EKVX NSCLC, 24.3% [25 µM]; with SN12C renal, 36.3% [25 µM]. Also, the growth in the assay on UO-31 renal was 44.2% [25 µM]; in the assay on TK-10 renal, 61% [25 µM]; with ACHN renal, 44.7% [25 µM]; in the assay with CAKI-1 renal, 29% [25 µM]; in the assay with A498 renal, 6.47% [25 µM] (active); with CCRF-CEM leukemia, 17.9% [25 µM]. In the assay on MOLT-4 leukemia, the growth was 25.8% [25 µM].
With `NC1=C(/C(N)=N/O)C(c2ccccc2)c2ccc3ccccc3c2O1` (configuration not stated), the growth with HCT-15 colon is 5.04% (active); in the assay on HT29 colon, 6.2% (active); with SNB-19 CNS, 24.8%; in the assay on U251 CNS, 19.6%; in the assay on PC-3 prostate, 20.4%; with SK-MEL-5 melanoma, -44.5% (active). Further, the growth in the assay on UACC-62 melanoma is 19.8%; in the assay on LOX IMVI melanoma, 22.7%; in the assay on SK-MEL-28 melanoma it was 49.8%; in the assay on SK-MEL-2 melanoma, 44.7%; in the assay on EKVX NSCLC, 29.1%; in the assay with SN12C renal, 24.2%. Besides, the growth was 38.6% in the assay on UO-31 renal; 74.4% with TK-10 renal; 28.2% with ACHN renal; 26% in the assay on CAKI-1 renal; -8.95% (active) in the assay on A498 renal; 14.4% in the assay on CCRF-CEM leukemia. For the same compound, the growth in the assay with MOLT-4 leukemia is 27.2%.
Consider `COc1ccc(Nc2nn3c(-c4ccccc4)cc(-c4ccccc4)nc3c2C(N)=O)c(OC)c1`, for which the growth is 70.5% with HCT-15 colon; 41.9% with HT29 colon; 58.2% with SNB-19 CNS; 18.6% in the assay with U251 CNS; 44.6% in the assay on PC-3 prostate; 55.9% with SK-MEL-5 melanoma. The growth is 40.7% in the assay with UACC-62 melanoma; 54.6% with LOX IMVI melanoma; 71% in the assay on SK-MEL-28 melanoma; 70.1% with SK-MEL-2 melanoma; 67.7% in the assay on EKVX NSCLC; 46.4% in the assay with SN12C renal. Further, the growth with UO-31 renal is 86.9%; in the assay on TK-10 renal it was 29.7%; in the assay on ACHN renal, 67%; with CAKI-1 renal, 77.4%; with A498 renal it was 70.5%; in the assay on CCRF-CEM leukemia, 73.2%. Moreover, in the assay on MOLT-4 leukemia, the growth was 72.3%.
`CCN(CC)CCOc1ccc(/C(=C(/C)c2ccccc2)c2ccc(OC(C)=O)cc2)cc1`: the growth was 80.2% in the assay on HCT-15 colon; 67.2% in the assay with HT29 colon; 107% with SNB-19 CNS; 103% with U251 CNS; 96.9% with PC-3 prostate; 100% in the assay on SK-MEL-5 melanoma. In addition, the growth is 103% in the assay with UACC-62 melanoma; 102% in the assay with LOX IMVI melanoma; 105% in the assay with SK-MEL-28 melanoma; 121% in the assay on SK-MEL-2 melanoma; 95.6% in the assay on EKVX NSCLC; 93.6% with SN12C renal. The growth with UO-31 renal was 80.4%; in the assay on TK-10 renal, 111%; with ACHN renal, 111%; in the assay with CAKI-1 renal it was 90.8%; in the assay with A498 renal, 73.6%; in the assay on CCRF-CEM leukemia it was 94.3%. The growth with MOLT-4 leukemia is 106%.
Turning to `CCCCCCCCN(CCCCCCCC)CCCCCCNc1cc(OC)cc2cccnc12`, the growth was 109% in the assay on HCT-15 colon; 28.1% with HT29 colon; 94.1% with SNB-19 CNS; 84.9% with U251 CNS; 67.2% in the assay with PC-3 prostate; 103% in the assay with SK-MEL-5 melanoma. Further, the growth with UACC-62 melanoma was 110%; with LOX IMVI melanoma, 32.3%; in the assay on SK-MEL-28 melanoma, 106%; with SK-MEL-2 melanoma, 105%; with EKVX NSCLC, 87.4%; with SN12C renal it was 63.4%. The growth in the assay on UO-31 renal was 55.2%; with TK-10 renal, 118%; in the assay with ACHN renal, 91.4%; with CAKI-1 renal it was 72%; with A498 renal it was 110%; in the assay on CCRF-CEM leukemia it was -59% (active). The growth in the assay with MOLT-4 leukemia is 50%.
